Source: PubChem BioAssay
Only some compounds are listed: those with a hit (about 13% of all), similar ones and a draw of the others.
HCV inh: inhibitors of hepatitis C virus infection; Huh7.5.1 HCVcc-Cre infection, luciferase reporter, 44 h; Potency, µM (doses to about 41.8 µM), hits mostly inhibitors; hit rate 3.4% among 340,000; AID 651820; active means well fitted inhibition curve with a large enough effect; inconclusive means small, poorly fitted or top-dose-only effect, or another doubt; inactive means no such curve, though single readings can be large or run the other way
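Cells seeded at 1,000/well and cultured 4 h, then compounds added followed by HCVcc-Cre virus (~0.5 moi). After 44 h further culture, luciferase substrate was added, plates held 15 min at room temperature, and luminescence read for 15 sec.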
Lassa entry inh: blocks Lassa virus binding to or entry into cells. Lassa virus pseudotype entry inhibition, cell reporter. Potency, µM (top dose mostly 37.9 µM), most hits filed as inhibitors. hit rate 1.2% among 300,000. AID 540256; calls by dose curve; tested in HEK293 cells; further: nearly all actives have a fitted effect of over 50% in size
FMDV inh: blocks foot and mouth disease virus. AID 1159524. hit rate 1.2% among 410,000. FMDV antiviral cell-based qHTS. Potency, µM (highest dose often 57.9 µM), hits mostly inhibitors; calls by dose curve; tested in HEK293T cells; further: read-out not given here; nearly all actives have a fitted effect of over 45% in size
Shiga toxin inh: Shiga toxin inhibition; Vero cells, Shiga toxin protein synthesis inhibition reporter; inhibition, % at 38.7 µM; hit rate 9.2% among 290,000; in the data active means inhibition mostly above about 28%, no sharp cut-off; inactive means mostly below about 43%
CHX counter: counter-screen for Shiga toxin inhibitors: cycloheximide protein synthesis inhibition. cell reporter, cycloheximide protein synthesis inhibition counterscreen. max response, %. hit rate 12% among 300,000. AID 2314; in the data active means max response mostly above about 13%, no sharp cut-off; inactive means mostly below about 14%; further: read at 38.3 µM for the half of the compounds with a filed dose
Marburg entry inh: blocks Marburg virus binding to or entry into cells. AID 540276. hit rate 1.8% among 300,000. Potency, µM (highest dose often 37.8 µM), hits mostly inhibitors. Marburg virus pseudotyped entry inhibition, cell reporter; calls by dose curve; tested in HEK293 cells
Each line names hits and unclear results; the compound was inactive in the other large screens.

CCOC(=O)c1cn2nc(Oc3ccc(C)cc3)ccc2n1	Shiga toxin inh 98.3, CHX counter 43.3, Marburg entry inh inconclusive
Cc1cc(N2CCN(c3ccc(F)cc3)CC2)nc(-c2ccccc2)n1	HCV inh 10µM
Cc1ccnc(SCC(=O)c2ccc(Br)s2)n1	Lassa entry inh inconclusive, CHX counter 35.8
Cc1cccc(C(=O)NC2=NCCS2)c1	Lassa entry inh inconclusive, Shiga toxin inh 56, CHX counter 35, Marburg entry inh inconclusive
O=C(COc1ccccc1)N/N=C/c1sc(=O)n(Cc2cccc(C(=O)O)c2)c1Cl	none
Cc1ccc2c(Cl)cc(Cl)c(OCC(=O)N3CCOCC3)c2n1	none (no result: Lassa entry inh, Shiga toxin inh, CHX counter, Marburg entry inh)
COc1ccc(Cl)cc1NC(=O)c1noc2c1CCCC2	Shiga toxin inh 51.0, CHX counter 18.6 (no result: Lassa entry inh, Marburg entry inh)
CCOC(=O)c1nn(-c2ccc(C)cc2)c(C)c1C(C)=O	none
CCOC(=O)C1(C)NC(c2ccc(O)cc2)C2C(=O)N(c3ccccc3)C(=O)C21 (stereo unspecified)	none (no result: Lassa entry inh, Marburg entry inh)
CC/C(=N\NC(=O)c1c(C)nc2ccccn12)c1ccccc1	none
O=[N+]([O-])c1cc(-c2nnc(Nc3ccccc3)c3ccccc23)ccc1N1CCOCC1	HCV inh 12.6µM (no result: Lassa entry inh)
CCC1CCCCN1C(=O)CSc1nnc(-c2ccc(OC)cc2)o1 (stereo unspecified)	none
CNc1ccc([N+](=O)[O-])cc1	FMDV inh inconclusive (no result: Lassa entry inh, Shiga toxin inh, CHX counter, Marburg entry inh)
CN(C[C@H](O)COc1ccc(OC[C@H](O)CN(C)C2CCCCC2)cc1)C1CCCCC1	Marburg entry inh 10µM (no result: HCV inh, Lassa entry inh, FMDV inh, Shiga toxin inh, CHX counter)
O=C1CC(C(=O)Nc2ccc(Cl)c(Cl)c2)S/C(=N\N=C\c2ccco2)N1 (stereo unspecified)	HCV inh inconclusive, Marburg entry inh inconclusive
COc1ccc(C(=O)N2CCN(CCNC(=O)C(=O)Nc3ccc(F)cc3)CC2)cc1OC	none
